{
  "source": "PubChem BioAssay (EPA / NIEHS)",
  "note": "Calls of active or inactive are those of the source. The calls were made as follows: active = hit-call score of the fitted dose curve at least 0.9, where 1 is the maximum; inactive = score below 0.9.",
  "data": [
    {"read-out": "solute carrier (SLCO1B1), SLCO1B1 (gene 10599)", "test": "LTEA_HepaRG_SLCO1B1: Life Technologies and Expression Analysis (LTEA) Assay for solute carrier (SLCO1B1) using HepaRG (AID 2283530)", "conditions": "mRNA level, 48 h; actives raise or lower the signal", "method": "LTEA_HepaRG is a cell based, multiplexed-readout assay that uses HepaRG, a human liver cell line, with measurements taken at 48 hours after chemical dosing on a 96-well plate.LTEA_HepaRG_SLCO1B1 is one of 102 assay component(s) measured in the LTEA HepaRG cell culture assay. It is a marker of NR mediated transport.Data from the assay component LTEA_HepaRG_SLCO1B1 was analyzed into 1 endpoint. This assay endpoint, LTEA_HepaRG_SLCO1B1, was analyzed with bidirectional fitting relative to DMSO as the negative control and baseline of activity. Using a type of inducible reporter, measures of mRNA induction for gain or loss-of-signal activity can be used to understand regulation of transcription factor activity. To generalize the intended target to other relatable targets, this assay endpoint is annotated to the transporter intended target family, where the subfamily is organic anion transporter.\nA total of 1060 chemcials from the ToxCast library were tested in eight-point concentration-response experiments. Cell culture and cytotoxicity assays were conducted at Thermo Fisher Scientific's Custom Services facility (Madison, WI). A single lot of human HepaRG cells (Thermo Fisher Scientific, Frederick, MD) was used for the cell culture experiments. 96-well format collagen type I coated plates of human HepaRG cells were prepared using established methods. Briefly, cryopreserved HepaRG cells were thawed, plated at a density of approximately 100,000 cells/well in HepaRG Thaw, Plate, and General Purpose media (HPRG770, Thermo Fisher Scientific), and incubated for 48 hours. 0.5% DMSO was selected as vehicle control to balance the requisite need of DMSO in HepaRG cultures to maintain differentiation (for example, baseline metabolism, proportions of hepatocytes vs. cholangiocytes), while enabling further hepatic receptor pathway activation (for example, PXR and CAR) in response to chemical exposure. 48 hours after plating, the culture medium was replaced with HepaRG Serum-Free Incudtion Media. Cells were exposed to each test chemical in duplicate and maintained in CO2 incubators for another 48 hours. Chemical plates were thawed to room temperature and 200x concentrations of treatment groups were prepared. 8-point conentration-reponse curves were made with the highest exposure at 100 uM, followed by half-log dilutions, all in 0.5% DMSO. Each test plate contained variouse controls, induction positive controls (1mM phenobarbital), cytotoxicity positive controls ([…] aflatoxin B1), vehicle controls (0.5% DMSO), and total lysis controls (0.5% DMSO). Cell morphology images were taken using an Essen IncuCyte FLR automated microscope, with six 96-well plates imaged in about 24 minutes. Images were captured and exported and JPEG files. Spent culture media was transfered to black-well plates for the LDH assay, and remaining media was sorted at -80 C for later use. Cells were treated with RLT buffer and frozen until shipped for gene expression analysis. Total RNA was isolated from the cell suspension in 75 uL of Buffer RLT (Qiagen, Germantown, MD 20874) by Quintiles/Expression Analysis (Durham, NC) using a custom isolation procedure. Total RNA from each plate well was transferred to a preamplification plate. Fluidigm's 96.96 Dynamic ArrayTM (Fluidigm, Amsterdam, the Netherlands) technology was used for gene expression analyses by quantitative reverse transcription polymerase chain reaction (qRT-PCR, performed by Quintiles/Expression Analysis, Durham, NC)89. Standard TaqManTM Assays (Applied Biosystems/ThermoFisher Scientific, Foster City, CA) were used to assess the expression of 93 genes selected based on their selectivity and sensitivity to important hepatic receptors known to be modulated by environmental chemicals; importance in human hepatocyte functionality; and hepatotoxicity. […]", "values": [
      {"smiles": "Cc1c(C(=O)O)c(O)cc2c1C(=O)c1c(O)c([C@@H]3O[C@H](CO)[C@@H](O)[C@H](O)[C@H]3O)c(O)c(O)c1C2=O", "outcome": "inactive"},
      {"smiles": "CCCCCCCCCCC", "outcome": "inactive"},
      {"smiles": "C1CCC(SSC2CCCCC2)CC1", "outcome": "inactive"},
      {"smiles": "CC(=O)OCCOCCOCCOC(C)=O", "outcome": "inactive"},
      {"smiles": "O=[N+]([O-])C(CO)(CO)CO", "outcome": "inactive"},
      {"smiles": "CC1(C)NC(=O)NC1=O", "outcome": "inactive"},
      {"smiles": "COc1ccc(C)cc1N", "outcome": "inactive"},
      {"smiles": "Oc1ccc2ccccc2c1N=Nc1ccccc1", "AC50": "11.4 µM (active)"},
      {"smiles": "Clc1cc(Cl)c(Cl)cc1Cl", "outcome": "inactive"},
      {"smiles": "CCCCCCCCCCCCCCCC", "outcome": "inactive"},
      {"smiles": "CC(CO)OC(C)CO", "note": "(stereo not given) (tested in a mixture with another compound)", "outcome": "inactive"},
      {"smiles": "CC1(C)CC(N=C=O)CC(C)(CN=C=O)C1", "note": "(stereo not given)", "outcome": "inactive"},
      {"smiles": "COc1ccc(S(=O)(=O)N2C(=O)[C@@](c3ccccc3OC)(N3C[C@H](O)C[C@H]3C(=O)N(C)C)c3cc(Cl)ccc32)c(OC)c1", "AC50": "25.9 µM (active)"},
      {"smiles": "COc1cc(-c2nc(NC(=O)c3cc4cc(C)cc(C)c4n3CC(=O)O)sc2CCC2CCCCC2)c(OC)cc1Cl", "AC50": "6.78 µM (active)"},
      {"smiles": "CCCCCCCCCCO", "outcome": "inactive"},
      {"smiles": "Nc1ccc2c(c1)C(=O)c1ccccc1C2=O", "AC50": "4.66 µM (active)"},
      {"smiles": "CC(=O)Oc1ccccc1C(=O)O", "outcome": "inactive"},
      {"smiles": "Cc1ccc(C(C)C)c(O)c1", "outcome": "inactive"},
      {"smiles": "CCCc1cc(=O)[nH]c(=S)[nH]1", "outcome": "inactive"},
      {"smiles": "CCCCCCC(=O)OCC", "outcome": "inactive"},
      {"smiles": "C=CCOC(=O)c1ccccc1C(=O)OCC=C", "outcome": "inactive"},
      {"smiles": "Oc1ccc2c(c1)OC[C@@H](N1CCC(O)(c3ccc(F)cc3)CC1)[C@H]2O", "outcome": "inactive"},
      {"smiles": "CCc1c(C(=O)NN2CCCCC2)nn(-c2ccc(Cl)cc2Cl)c1-c1ccc(Br)cc1", "AC50": "36.9 µM (active)"},
      {"smiles": "Cc1nc(C)nc(N2C[C@@H](C)N(c3ccnc([C@@H](C)O)n3)[C@@H](C)C2)n1", "outcome": "inactive"},
      {"smiles": "CCOc1ccc2c(c1)C(C)=CC(C)(C)N2", "outcome": "inactive"},
      {"smiles": "Cc1cc(=O)[nH]c(=S)[nH]1", "outcome": "inactive"},
      {"smiles": "COC(=O)c1ccc(O)cc1", "outcome": "inactive"},
      {"smiles": "C[Si]1(C)O[Si](C)(C)O[Si](C)(C)O[Si](C)(C)O1", "outcome": "inactive"},
      {"smiles": "CCCCCCCCCCCC(=O)OC", "outcome": "inactive"},
      {"smiles": "O=C(N[C@@H](Cc1ccccc1)[C@@H](O)C(=O)N1C[C@@H](O)[C@@H](O)C1)c1cc2cc(Cl)ccc2[nH]1", "outcome": "inactive"},
      {"smiles": "O=C(O)Cc1ccccc1Nc1c(Cl)cccc1Cl", "outcome": "inactive"},
      {"smiles": "NCC1(Cc2noc(=O)[nH]2)CCCCC1", "outcome": "inactive"},
      {"smiles": "O=c1[nH]cc(F)c(=O)[nH]1", "outcome": "inactive"},
      {"smiles": "NC(=O)Cn1c(=O)cc(CCN2CCN(c3nccc4sccc34)CC2)c2ccc(F)cc21", "outcome": "inactive"},
      {"smiles": "Cc1cccc([N+](=O)[O-])c1C", "outcome": "inactive"},
      {"smiles": "CCCCN(CCCC)CCCC", "outcome": "inactive"},
      {"smiles": "OC[C@@H](O)[C@@H](O)[C@H](O)[C@H](O)CO", "outcome": "inactive"},
      {"smiles": "CN1CCN(Cc2cc(-c3ccc4[nH]c(=O)oc4c3)co2)[C@@H](c2ccc(F)cc2)C1", "outcome": "inactive"},
      {"smiles": "Cc1ccc(C)c(O)c1C", "outcome": "inactive"},
      {"smiles": "CCCCCCCCCCCCCCCCCC(=O)O", "outcome": "inactive"}
    ]}
  ]
}
